Among the test systems are NCI-H23 lung; NCI-H226 lung; NCI-H322M lung; HOP-62 NSCLC; NCI-H460 lung; A549/ATCC NSCLC; 786-0 renal; COLO 205 colon; DU-145 prostate; K-562 leukemia; MALME-3M melanoma; MDA-MB-231 breast; RXF 393 renal; SF-268 CNS; SF-295 CNS; SF-539 CNS; UACC-257 melanoma; M14 melanoma.
What all share (assay): NCI-60 one-dose screen, 48 h (100 = growth as untreated, 0 = no growth, -100 = all killed)
Holding throughout (details): 10 µM unless noted

Compounds without any hit were thinned out: in the full panel of roughly 83,000, 20% have a hit.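 Percent growth is the endpoint: 0 to 100 indicates growth inhibition (40 means 60% inhibition), 0 means no net growth, and negative values indicate cell death.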 Values without a mark were called inactive. The source made the active and inactive calls. The calls were made as follows: active = growth percent below 10; inactive = the rest.

As for `O=C(Nc1ccc(-n2cc(-c3ccncc3)c(-c3ccc(Cl)c(O)c3)n2)cc1)c1cc(C(F)(F)F)cc(C(F)(F)F)c1`, the growth is 63.8% with NCI-H23 lung; 94.3% in the experiment with NCI-H226 lung; 116% in the experiment with NCI-H322M lung; 53.9% with HOP-62 NSCLC; 36.7% in the experiment on NCI-H460 lung; 52.2% in the experiment on A549/ATCC NSCLC. For the same compound, the growth in the experiment on 786-0 renal is 38.4%; in the experiment with COLO 205 colon it was 70.1%; with DU-145 prostate, 74.2%; in the experiment on K-562 leukemia, 29.7%; with MALME-3M melanoma, 102%; with MDA-MB-231 breast it was 46.3%. Moreover, the growth is -42.6% (active) in the experiment with RXF 393 renal; 61.8% in the experiment with SF-268 CNS; 25% with SF-295 CNS; 50.9% in the experiment on SF-539 CNS; 63.2% with UACC-257 melanoma; 45.1% with M14 melanoma.

With `O=C1CCNC1`, the growth was 111% in the experiment on NCI-H23 lung; 103% in the experiment with NCI-H226 lung; 96.5% with NCI-H322M lung; 108% in the experiment with HOP-62 NSCLC; 109% in the experiment on NCI-H460 lung; 101% in the experiment on A549/ATCC NSCLC. Further, the growth in the experiment on 786-0 renal is 96.1%; in the experiment with COLO 205 colon, 112%; in the experiment on DU-145 prostate it was 103%; in the experiment with K-562 leukemia, 108%; in the experiment with MALME-3M melanoma, 108%; in the experiment with MDA-MB-231 breast it was 101%. In addition, the growth in the experiment on RXF 393 renal was 105%; in the experiment with SF-268 CNS, 111%; with SF-295 CNS it was 108%; in the experiment on SF-539 CNS it was 102%; with UACC-257 melanoma, 95.8%; with M14 melanoma, 105%.

Regarding `CCCCCCC(=O)C(C)C`, the growth in the experiment on NCI-H23 lung was 107%; in the experiment on NCI-H226 lung, 92.3%; in the experiment on NCI-H322M lung it was 96.5%; with HOP-62 NSCLC it was 93.8%; in the experiment on NCI-H460 lung it was 113%; with A549/ATCC NSCLC it was 97.5%. In addition, the growth is 94.5% with 786-0 renal; 112% in the experiment on COLO 205 colon; 106% in the experiment on DU-145 prostate; 94.9% in the experiment on K-562 leukemia; 89.2% in the experiment on MALME-3M melanoma; 111% in the experiment with MDA-MB-231 breast. For the same compound, the growth with RXF 393 renal was 101%; in the experiment on SF-268 CNS, 105%; with SF-295 CNS, 101%; in the experiment on SF-539 CNS it was 104%; in the experiment with UACC-257 melanoma it was 92.8%; in the experiment on M14 melanoma, 97.2%.

Take `CC(=O)N1CCN(CCNC(=O)n2cc(-c3ccncc3)c(-c3ccc(O)c(Cl)c3)n2)CC1`: the growth is 109% in the experiment with NCI-H23 lung; 112% with NCI-H226 lung; 141% with NCI-H322M lung; 106% in the experiment on HOP-62 NSCLC; 103% with NCI-H460 lung; 100% in the experiment on A549/ATCC NSCLC. For the same compound, the growth was 113% with 786-0 renal; 119% in the experiment with COLO 205 colon; 105% with DU-145 prostate; 91.8% in the experiment with K-562 leukemia; 90.6% in the experiment on MALME-3M melanoma; 107% with MDA-MB-231 breast. Also, the growth was 120% with RXF 393 renal; 107% with SF-268 CNS; 130% with SF-295 CNS; 101% with SF-539 CNS; 103% in the experiment on UACC-257 melanoma; 70.2% in the experiment on M14 melanoma.

`Cc1ccccc1-n1c(C)nc2cc(NC(=O)c3ccc(Cl)cc3)ccc2c1=O`: the growth with NCI-H23 lung is 64.3%; with NCI-H226 lung, 88.8%; with NCI-H322M lung, 94.2%; with HOP-62 NSCLC it was 97.4%; in the experiment on NCI-H460 lung it was 72.4%; with A549/ATCC NSCLC it was 72.2%. In addition, the growth with 786-0 renal is 67.6%; in the experiment on COLO 205 colon, 119%; with DU-145 prostate, 87.6%; in the experiment on K-562 leukemia it was 55.8%; with MALME-3M melanoma, 53.5%; with MDA-MB-231 breast, 58.4%. The growth in the experiment on RXF 393 renal is 77.7%; with SF-268 CNS it was 77.8%; in the experiment with SF-295 CNS, 59.7%; in the experiment with SF-539 CNS, 58.2%; in the experiment on UACC-257 melanoma, 59.7%; in the experiment on M14 melanoma, 68.7%.

Regarding `O=C1C(Br)=CC2C1C1C3CCC3C2(Br)C12OCCO2` (centres undefined), the growth in the experiment on NCI-H23 lung is 65.8%; in the experiment on NCI-H226 lung, 59.6%; in the experiment with NCI-H322M lung it was 54.5%; in the experiment with HOP-62 NSCLC, 47.2%; in the experiment on NCI-H460 lung it was 22.6%; in the experiment on A549/ATCC NSCLC, 33.2%. In addition, the growth in the experiment with 786-0 renal is 42.8%; in the experiment on COLO 205 colon, 38.9%; with DU-145 prostate, 19.7%; with K-562 leukemia, 15.8%; in the experiment on MALME-3M melanoma it was 46%; in the experiment with MDA-MB-231 breast, 51.7%. Moreover, the growth in the experiment on RXF 393 renal is 18.4%; with SF-268 CNS it was 25.6%; in the experiment on SF-295 CNS, 31.4%; in the experiment with SF-539 CNS it was 14.5%; in the experiment on UACC-257 melanoma it was 54%; in the experiment with M14 melanoma, 44.4%.

For `COC(=O)C(Cc1cnc[nH]1)N1CC(=O)N2[C@@H](c3ccccc3)SC[C@H]2C1=O` (some centres undefined), the growth with NCI-H23 lung is 100%; in the experiment with NCI-H226 lung, 143%; in the experiment on NCI-H322M lung, 112%; in the experiment with HOP-62 NSCLC it was 114%; with NCI-H460 lung it was 109%; in the experiment with A549/ATCC NSCLC it was 96.4%. The growth with 786-0 renal is 107%; with COLO 205 colon, 124%; in the experiment on DU-145 prostate it was 117%; in the experiment on K-562 leukemia it was 106%; in the experiment on MALME-3M melanoma it was 108%; with MDA-MB-231 breast, 116%. The growth is 193% in the experiment on RXF 393 renal; 104% with SF-268 CNS; 93.5% in the experiment with SF-295 CNS; 105% with SF-539 CNS; 96.7% in the experiment with UACC-257 melanoma; 101% in the experiment with M14 melanoma.

Consider `O=C(Nc1ccc(-n2cc(-c3ccncc3)c(-c3ccc(Cl)c(O)c3)n2)cc1)c1ccc(Cl)c(C(F)(F)F)c1`, for which the growth was -54.4% (active) in the experiment on NCI-H23 lung; 89% in the experiment with NCI-H226 lung; 37.2% in the experiment on NCI-H322M lung; -66.1% (active) in the experiment on HOP-62 NSCLC; -74.4% (active) in the experiment with NCI-H460 lung; -30.3% (active) with A549/ATCC NSCLC. The growth in the experiment on 786-0 renal is -94.1% (active); with COLO 205 colon it was -1.56% (active); in the experiment with DU-145 prostate, 26.4%; in the experiment on K-562 leukemia it was 2.13% (active); in the experiment on MALME-3M melanoma, -26.6% (active); in the experiment on MDA-MB-231 breast, -33.5% (active). The growth is -66.3% (active) with RXF 393 renal; 28.6% in the experiment with SF-268 CNS; -63.4% (active) with SF-295 CNS; -32.4% (active) in the experiment with SF-539 CNS; 31.4% in the experiment with UACC-257 melanoma; -79.4% (active) in the experiment on M14 melanoma.

(Values after PubChem BioAssay (NCI).)
